Consider 13 sequences from paper PMC5700166.

Holding throughout (experiment): protein-binding microarray (PBM); PBM: ~300 nM protein, 6 mM HEPES pH 7.8, 80 mM KCl, 0.5 mM EDTA, 0.5 mM EGTA, 6% glycerol, 35 ng/ul poly-dIdC, 1% milk, 1 h, room temperature; Ap Aiptasia and Nv Nematostella (sea anemones) / Co Capsaspora / Aq Amphimedon (sponge) / Dm Drosophila / Hu human; RHD is the Rel homology domain; high values mean tight binding
Holding throughout (conditions): dsDNA, one strand shown

For one test, the target named is T1, GST-Ap-NF-kB RHD (Exaiptasia pallida (Aiptasia), UniProt A0A913YAJ5 2-422).
T1 sequence: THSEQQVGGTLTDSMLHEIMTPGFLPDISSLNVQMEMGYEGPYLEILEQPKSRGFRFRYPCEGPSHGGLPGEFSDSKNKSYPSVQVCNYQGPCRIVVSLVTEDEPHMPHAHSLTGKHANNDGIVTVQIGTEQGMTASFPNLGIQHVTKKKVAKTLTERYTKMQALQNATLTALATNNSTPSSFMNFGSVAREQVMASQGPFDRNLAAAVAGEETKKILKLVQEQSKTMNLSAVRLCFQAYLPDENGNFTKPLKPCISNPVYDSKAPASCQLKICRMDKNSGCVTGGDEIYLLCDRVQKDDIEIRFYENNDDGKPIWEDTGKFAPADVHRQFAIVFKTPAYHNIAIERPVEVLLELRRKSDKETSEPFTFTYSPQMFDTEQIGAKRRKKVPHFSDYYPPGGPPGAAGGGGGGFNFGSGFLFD

Test [1] deals with T2, GST-Nv-NF-kB (Cys allele) (Nematostella vectensis, UniProt E5G601 2-411).
T2 sequence: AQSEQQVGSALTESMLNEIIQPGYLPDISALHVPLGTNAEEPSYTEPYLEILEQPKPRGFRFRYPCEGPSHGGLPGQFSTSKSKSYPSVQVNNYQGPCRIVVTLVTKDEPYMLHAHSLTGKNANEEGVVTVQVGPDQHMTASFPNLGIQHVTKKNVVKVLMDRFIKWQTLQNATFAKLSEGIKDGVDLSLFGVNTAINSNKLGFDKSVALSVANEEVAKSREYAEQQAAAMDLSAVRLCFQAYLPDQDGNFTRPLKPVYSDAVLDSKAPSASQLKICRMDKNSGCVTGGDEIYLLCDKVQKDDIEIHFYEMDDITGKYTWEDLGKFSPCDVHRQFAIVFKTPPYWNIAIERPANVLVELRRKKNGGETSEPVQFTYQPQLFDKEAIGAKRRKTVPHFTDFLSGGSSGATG

The next test has as its target T3, GST-Co-NF-kB (Capsaspora owczarzaki, UniProt F1ARL5 200-546).
T3 sequence: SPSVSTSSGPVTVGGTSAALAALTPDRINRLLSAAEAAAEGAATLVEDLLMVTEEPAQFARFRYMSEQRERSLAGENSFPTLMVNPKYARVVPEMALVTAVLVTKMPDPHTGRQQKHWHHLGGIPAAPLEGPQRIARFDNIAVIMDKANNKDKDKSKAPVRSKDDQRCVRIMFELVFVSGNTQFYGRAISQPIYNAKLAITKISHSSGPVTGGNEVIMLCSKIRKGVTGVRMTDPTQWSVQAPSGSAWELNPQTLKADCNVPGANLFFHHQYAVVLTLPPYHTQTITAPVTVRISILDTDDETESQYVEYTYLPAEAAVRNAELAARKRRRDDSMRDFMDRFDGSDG

Another test concerns the target T4, GST-Dm-Relish (Drosophila melanogaster, UniProt Q94527 99-473).
T4 sequence: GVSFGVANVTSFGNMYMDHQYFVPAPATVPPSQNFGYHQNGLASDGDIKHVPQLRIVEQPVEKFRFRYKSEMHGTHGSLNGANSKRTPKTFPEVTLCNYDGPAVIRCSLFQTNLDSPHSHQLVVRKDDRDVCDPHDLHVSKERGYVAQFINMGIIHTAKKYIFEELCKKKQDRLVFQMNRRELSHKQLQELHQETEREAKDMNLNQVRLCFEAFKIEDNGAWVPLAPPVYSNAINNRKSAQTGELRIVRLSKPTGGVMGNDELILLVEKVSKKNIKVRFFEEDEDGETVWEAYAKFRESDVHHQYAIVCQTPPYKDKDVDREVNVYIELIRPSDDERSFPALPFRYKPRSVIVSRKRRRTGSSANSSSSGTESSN

For the next test, the target named is T5, GST-Aq-NF-kB (Amphimedon queenslandica, UniProt A9Y5G7 2-389).
T5 sequence: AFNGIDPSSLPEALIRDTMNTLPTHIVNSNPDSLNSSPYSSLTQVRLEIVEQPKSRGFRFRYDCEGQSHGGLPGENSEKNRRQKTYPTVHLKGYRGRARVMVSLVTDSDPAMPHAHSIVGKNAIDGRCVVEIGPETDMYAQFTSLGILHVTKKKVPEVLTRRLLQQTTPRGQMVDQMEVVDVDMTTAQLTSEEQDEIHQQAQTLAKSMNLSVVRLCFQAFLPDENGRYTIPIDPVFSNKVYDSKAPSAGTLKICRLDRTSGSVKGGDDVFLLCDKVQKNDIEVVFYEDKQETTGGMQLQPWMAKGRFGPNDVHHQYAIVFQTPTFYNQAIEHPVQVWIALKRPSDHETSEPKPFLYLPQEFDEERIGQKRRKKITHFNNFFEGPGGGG

As for “CCGATTAACATCATGGGAAAAAATGATGTTAATCGGGTCTTGATTCGCTTGACGCTGCTG”, the binding signal with GST-Ap-NF-kB RHD was found to be 1.94 z-score; in test [1] it was 3.64 z-score; with GST-Co-NF-kB it was 4.93 z-score; in the test with GST-Dm-Relish, 1.7 z-score; in the test with GST-Aq-NF-kB, 2.57 z-score.

Take “CCGATTAACATCAGATCTTCCCCTGATGTTAATCGGGTCTTGATTCGCTTGACGCTGCTG”: the binding signal was found to be 4.63 z-score with GST-Ap-NF-kB RHD; 6.25 z-score in test [1]; 7.3 z-score in the test with GST-Co-NF-kB; 4.83 z-score with GST-Dm-Relish; 6.29 z-score with GST-Aq-NF-kB.

As to “CCGATTAACATCAAAACAGTCCCTGATGTTAATCGGGTCTTGATTCGCTTGACGCTGCTG”, the binding signal in the test with GST-Ap-NF-kB RHD was found to be 4.53 z-score; in test [1] it was 5.79 z-score; with GST-Co-NF-kB, 1.26 z-score; in the test with GST-Dm-Relish, 3.28 z-score; with GST-Aq-NF-kB, 6.16 z-score.

On to “CCGATTAACATCAACGCCCCCCCTGATGTTAATCGGGTCTTGATTCGCTTGACGCTGCTG”, for which the binding signal in the test with GST-Ap-NF-kB RHD turned out to be 5.09 z-score; in test [1], 4.29 z-score; with GST-Co-NF-kB it was 4.15 z-score; in the test with GST-Dm-Relish it was 4.35 z-score; in the test with GST-Aq-NF-kB, 4.73 z-score.

Regarding “CCGATTAACATCACCCGGGAAAATGATGTTAATCGGGTCTTGATTCGCTTGACGCTGCTG”, the binding signal came to 2.61 z-score in the test with GST-Ap-NF-kB RHD; 3.28 z-score in test [1]; 5.18 z-score with GST-Co-NF-kB; 1.52 z-score in the test with GST-Dm-Relish; 2.6 z-score with GST-Aq-NF-kB.

For the sequence “CCGATTAACATCAGAAATTCCCATGATGTTAATCGGGTCTTGATTCGCTTGACGCTGCTG”, the binding signal worked out at 4.5 z-score in the test with GST-Ap-NF-kB RHD; 6.44 z-score in test [1]; 4.07 z-score with GST-Co-NF-kB; 5.05 z-score in the test with GST-Dm-Relish; 4.99 z-score with GST-Aq-NF-kB.

Consider “CCGATTAACATCACGAGTTTCCCTGATGTTAATCGGGTCTTGATTCGCTTGACGCTGCTG”, for which the binding signal turned out to be 3.04 z-score with GST-Ap-NF-kB RHD; 4.31 z-score in test [1]; 3.63 z-score with GST-Co-NF-kB; 1.16 z-score in the test with GST-Dm-Relish; 3.88 z-score with GST-Aq-NF-kB.

On to “CCGATTAACATCAAAAACACCCCTGATGTTAATCGGGTCTTGATTCGCTTGACGCTGCTG”, for which the binding signal was determined as 4.85 z-score with GST-Ap-NF-kB RHD; 3.9 z-score in test [1]; 3.98 z-score with GST-Co-NF-kB; 5.77 z-score with GST-Dm-Relish; 4.95 z-score in the test with GST-Aq-NF-kB.

“CCGATTAACATCATAAGCGGGGATGATGTTAATCGGGTCTTGATTCGCTTGACGCTGCTG”: the binding signal with GST-Ap-NF-kB RHD is 3.32 z-score; in test [1], 3.81 z-score; with GST-Co-NF-kB, 4.81 z-score; with GST-Dm-Relish it was 2.26 z-score; with GST-Aq-NF-kB, 3.7 z-score.

As for “CCGATTAACATCAAAAATCCCATTGATGTTAATCGGGTCTTGATTCGCTTGACGCTGCTG”, the binding signal with GST-Ap-NF-kB RHD came out at 3.2 z-score; in test [1], 3.67 z-score; with GST-Co-NF-kB, 1.08 z-score; with GST-Dm-Relish it was 7.97 z-score; with GST-Aq-NF-kB, 3.96 z-score.

Regarding “CCGATTAACATCACAGCCCCCCCTGATGTTAATCGGGTCTTGATTCGCTTGACGCTGCTG”, the binding signal in the test with GST-Ap-NF-kB RHD came to 4.64 z-score; in test [1], 3.58 z-score; in the test with GST-Co-NF-kB, 3.34 z-score; with GST-Dm-Relish it was 4.81 z-score; with GST-Aq-NF-kB, 3.82 z-score.

For “CCGATTAACATCAAATACTTCCCTGATGTTAATCGGGTCTTGATTCGCTTGACGCTGCTG”, the binding signal with GST-Ap-NF-kB RHD came to 2.22 z-score; in test [1], 3.32 z-score; with GST-Co-NF-kB, 2.96 z-score; with GST-Dm-Relish, 2.69 z-score; with GST-Aq-NF-kB it was 4.24 z-score.

“CCGATTAACATCAGACTTCCCCATGATGTTAATCGGGTCTTGATTCGCTTGACGCTGCTG”: the binding signal came out at 4.7 z-score in the test with GST-Ap-NF-kB RHD; 5.64 z-score in test [1]; 4.24 z-score with GST-Co-NF-kB; 4.24 z-score with GST-Dm-Relish; 4.9 z-score with GST-Aq-NF-kB.
